Rtt109 Vps75 = inhibitors of C. albicans Rtt109/Vps75 HAT, primary screen, biochemical, ThioGlo CoA-SH fluorescence, plate reader; purified Rtt109/Vps75, 4 h; inhibition, % at 34.9 µM; Histone acetyltransferase RTT109 (Candida albicans (strain SC5314 / ATCC MYA-2876)), …; hit rate 0.16% among 330,000;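 active = inhibition of at least 50% in every replicate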
LANA-H2B inh = blockers of LANA interaction with H2A/H2B – biochemical, FP readout, HTS, primary screen; inhibition, % (no concentration beside the values); cell-free LANA-H2A/H2B peptide, fluorescence polarization; hit rate 0.6% among 320,000; Protein LANA1 (Human herpesvirus 8 type P (isolate GK18)), Q9QR71; AID 2629, 2010; in the data active = inhibition mostly above about 10%, no sharp cut-off; inactive = mostly below about 6.7%
HTR2A ag = mouse Htr2a agonists via beta-arrestin recruitment, primary screen, cell-based, luminescence | 5-hydroxytryptamine receptor 2A (Mus musculus), P35363 | CHO-K1 mHTR2A beta-arrestin complementation; percent of 30 µM serotonin response | activation, % at 7.6 µM | hit rate 0.66% among 360,000;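 active = activation above a run cutoff, the mean activation of all tested compounds plus 3 SD, cut at about 14% in these data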;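 note: 0% = plate median of compound wells and 100% = 30 µM serotonin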
TLR4-MyD88 BLA = inhibitors of TLR4-MyD88 association in cells, primary screen, cell-based, HeLa CL3-4, BLA complementation, FRET ratio | AID 861, 2007 | hit rate 0.18% among 200,000 | Toll-like receptor 4 (Homo sapiens) + Myeloid differentiation primary response protein … | inhibition, % at 8.4 µM | HeLa CL3-4 TLR4/MyD88 BLA complementation; in the data active = inhibition above about 25%;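 note: 0% = vehicle and 100% = reference inhibitor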
NOD2-RIPK2 inh = NOD2-RIPK2 binding disruptors in cells, primary screen, fluorescence, CHO cells, BLA complementation. CCF4 ratio. hit rate 0.38% among 360,000. inhibition, % at 4.98 µM. Receptor-interacting serine/threonine-protein kinase 2 (Homo sapiens), O43353; in the data active = inhibition above about 21%;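 note: 0% = vehicle only and 100% = reference blocker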
Target sequence (O43353 whole entry, looked up): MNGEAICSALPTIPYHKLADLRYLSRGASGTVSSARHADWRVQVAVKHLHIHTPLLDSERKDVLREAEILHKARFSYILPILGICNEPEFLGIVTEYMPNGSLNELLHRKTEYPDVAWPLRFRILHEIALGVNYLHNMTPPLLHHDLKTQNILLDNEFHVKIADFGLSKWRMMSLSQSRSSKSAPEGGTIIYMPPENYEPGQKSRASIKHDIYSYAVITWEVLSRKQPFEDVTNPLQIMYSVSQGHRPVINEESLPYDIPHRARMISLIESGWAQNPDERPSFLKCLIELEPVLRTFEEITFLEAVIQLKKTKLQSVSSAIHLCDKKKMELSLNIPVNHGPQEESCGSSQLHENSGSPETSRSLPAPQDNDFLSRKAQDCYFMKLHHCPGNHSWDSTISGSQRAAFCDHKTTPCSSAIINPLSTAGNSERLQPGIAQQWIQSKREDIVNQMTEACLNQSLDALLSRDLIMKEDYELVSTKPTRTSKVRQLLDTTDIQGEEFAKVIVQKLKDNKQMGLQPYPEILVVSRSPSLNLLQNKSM
TLR9-MyD88 block = inhibitors of TLR9-MyD88 association in cells, primary screen, cell-based, CHO, BLA complementation, fluorescence; CCF4 FRET ratio; Toll-like receptor 9 (Homo sapiens) + Myeloid differentiation primary response protein …; hit rate 0.21% among 340,000; inhibition, % at 4.98 µM;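 active = inhibition above the mean over all tested compounds plus 3 SD, cut at about 21% in these data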;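 note: 0% = DMSO only wells and 100% = clavulanate BLA inhibitor control wells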
Starred values were filed as active, the others as inactive; x = no result shown; + = active, no number; ! = not confirmed by another sample. A selection: hits, their analogues and other compounds. The true share with any hit is near 1.8%.

SMILES | Rtt109 Vps75 | LANA-H2B inh | HTR2A ag | TLR4-MyD88 BLA | NOD2-RIPK2 inh | TLR9-MyD88 block
N#C/C(=C/c1ccco1)C(N)=S | 6 | 1 | 1 | x | -13 | 6
CC1CN(CC(=O)Nc2ccc(S(N)(=O)=O)cc2)CC(C)O1 (stereo unspecified) | -9 | 5 | 5 | x | -7 | 2
O=C(Nc1csc(Cc2c(Cl)cccc2Cl)n1)NN1CCOCC1 | 13 | 0 | -10 | x | 8 | 6
CC1(C(=O)NS(=O)(=O)c2ccc(C#N)cc2)CCN1C(=O)Cc1ccsc1 (stereo unspecified) | x | x | -1 | x | -16 | x
O=C1CCCCCC[C@@H](O)[C@H](O)C[C@H](c2ccccc2)O1 | x | x | 2 | x | 4 | x
CC1(C(=O)Nc2ccc3c(c2)OCCO3)CN(S(C)(=O)=O)CC(=O)N1CCc1ccc(O)cc1 (stereo unspecified) | x | x | -2 | x | -8 | x
O=c1c(C(c2ccccc2)c2c(O)sc3ccccc3c2=O)c(O)sc2ccccc12 | 4 | 11* | 2 | -5 | -3 | -8
O=C(N/N=C/c1ccco1)c1cc(=O)[nH]c2ccccc12 | -25 | 16* | -2 | 7 | -7 | 5
CCCN1C(=O)CC(c2ccc(OC)c(OC)c2)C1=O (stereo unspecified) | x | x | 5 | x | 1 | x
CCCCCCCCN1C(=O)[C@H](CC(=O)NCc2cccc(C(F)(F)F)c2)C[C@@]2(C(=O)OCC)CCCC=C12 | x | x | 5 | x | 2 | x
COc1ccccc1CNC(=O)CCC(=O)Nc1nnc(C(C)C)s1 | 14 | 20* | 1 | -15 | 5 | -3
Cc1ccnc(NC(=O)CCC(=O)N(CC(=O)NCCc2ccccc2)c2ccccc2F)c1 | 9 | -2 | -1 | x | -3 | 1
CC(C)(C)C(=O)N1CCN(c2ccc3c(c2)C2CC3CCN2C(=O)OCc2ccccc2)CC1 (stereo unspecified) | x | x | -6 | x | 3 | x
CC1=C(C(=O)N(C(C)C)C(C)C)CC(CC(=O)NCc2cccc3ccccc23)C(=O)N1Cc1ccc(F)cc1 (stereo unspecified) | x | x | -5 | x | 16 | x
OCC[C@@H]1C[C@H](O)[C@@H](O)[C@@]2(OCCc3cc(Cl)ccc32)O1 | x | x | 3 | x | -5 | x
CCCC(=O)N(c1ccc2oc(=O)sc2c1)S(=O)(=O)c1cccs1 | 124* | 2 | 4 | 2 | 3 | -4
CCN(CC)C(=O)c1ccc(NS(=O)(=O)c2ccccc2)cc1 | -11 | 7 | 1 | 0 | -7 | 0
Cc1nc(C(=O)Nc2ccccc2Cl)cc2c1[nH]c1ccccc12 | 0 | 8.3* | 3 | 2 | -3 | -1
CC(C)N1CCC(C)(C(=O)Nc2ccc(-n3cccc3)cc2)C1 (stereo unspecified) | x | x | -3 | x | 5 | x
Cc1nc2c(=O)[nH]n(C)c2nc1C | x | x | 0 | x | -1 | 4
Oc1cccc2ccc(/C=C/c3cccs3)nc12 | 9 | 13* | -7 | 1 | -1 | 0
c1ccc2c(c1)CCCN2Cc1nnc2n1CCCCC2 | -13 | 59* | 0 | 11 | -10 | -5
CCC(c1nnnn1C1CCCC1)N1CCC(C(N)=O)CC1 (stereo unspecified) | -19 | 49* | 1 | -11 | -3 | x
CC(C)CCc1noc(CN2CCN(CC(=O)NC(C)C)CC2)n1 | 16 | -2 | 1 | x | -13 | -6
CC(=O)c1cccc(OCC(=O)N(C)CC(=O)Nc2ccc(F)cc2)c1 | x | 17* | x | x | x | x
SMILES | Rtt109 Vps75 | LANA-H2B inh | HTR2A ag | TLR4-MyD88 BLA | NOD2-RIPK2 inh | TLR9-MyD88 block
CC(NC(=O)COC(=O)C1CCN(c2ccc(C(F)(F)F)cn2)CC1)c1ccc(F)cc1 (stereo unspecified) | -2 | 17* | -2 | x | -1 | 6
N#C/C(=C/c1ccc(N2CCOCC2)o1)c1ccc(Cl)cc1 | 6 | 10* | -5 | 9 | 17 | 14
O=[N+]([O-])c1ccccc1S(=O)(=O)N(CC1CO1)c1ccccc1 (stereo unspecified) | 2 | 13* | 3 | x | -1 | 10
COc1cc(C(C)=O)ccc1OCC(=O)NCC(c1ccc(F)cc1)N1CCOCC1 (stereo unspecified) | -11 | 2 | 10 | x | -12 | -3
CN(C)C(=O)Oc1ccc[n+](C)c1 | 7 | 74*! | 2 | -25 | 4 | -5
CC1(c2ccccc2)CC(C)(C)N(C(N)=O)c2ccccc21 (stereo unspecified) | -3 | 22* | 5 | x | -22 | 4
CN(Cc1ccccc1)C(=O)c1ccc(NC(=O)C2CCN(C(=O)OC(C)(C)C)CC2)cc1 | -6 | 3 | 7 | x | 1 | -1
Cc1csc(=O)n1CCC(=O)N(C)Cc1c(F)cccc1Cl | 1 | -5 | 1 | x | 3 | -1
CCn1cc(C(=O)OCC(=O)c2cc(C)n(-c3cccc(C(F)(F)F)c3)c2C)c(=O)c2ccc(C)nc21 | -8 | 54* | -1 | -1 | -9 | 14
CCOc1ccc(OCCCC(=O)NCCc2ccc(OC)cc2)cc1 | -8 | 11* | 3 | x | 5 | 0
Cc1cc(Br)cn2c(Cc3ccccc3)c(-c3ccccc3)nc12 | x | x | 1 | x | 2 | x
O=C(CNC(=O)c1ccc(F)cc1)c1ccc(Cl)cc1 | 52* | -1 | 0 | x | 1 | -6
CCN1/C(=C/c2ccc3cc(C)ccc3[n+]2CC)Sc2cc(C)c(C)cc21 | 96* | x | -3 | 3 | -7 | 6
O=C(C[n+]1cc(-c2ccc(Cl)c(Cl)c2)n2c1CCC2)N1c2ccccc2Sc2ccccc21 | 57* | 2 | 3 | 0 | -3 | -5
CC(C)CCc1noc(CN2CCC(CCN3CCCC3=O)CC2)n1 | 3 | 11* | -2 | 0 | 2 | 0
CC(C)C(=O)N(c1ccc2oc(=O)sc2c1)S(=O)(=O)c1ccccc1 | 14 | 3 | 7 | 1 | -4 | 3
N#Cc1c(-c2ccccc2)nc(SCC(=O)N2c3ccccc3Sc3ccccc32)[nH]c1=O | 58* | 2 | 3 | x | -11 | -5
Cc1ccccc1Nc1nc(N)nc(CN(C)c2ccccc2)n1 | -5 | 28* | -2 | -1 | 4 | -2
O=C1c2ccccc2-c2onc3ccc(NCCCn4ccnc4)c1c23 | x | 176* | x | -3 | x | x
Nc1ccc(-c2nc3ccc(N)cc3[nH]2)cc1 | 5 | 1 | 5 | -23 | -1 | 4
